CCHFV vOTU inh: blocks the CCHF virus ovarian tumor domain protease; inhibition, % at 11.5 µM; 370,000 tested, 0.55% active; CCHFV vOTU protease, Pep-AMC fluorescence; in the data active = inhibition above about 30%; also: 0% = vehicle wells with enzyme and 100% = no enzyme wells
FBA Mtb inh: inhibits M. tuberculosis FBA enzyme; P9WQA3; purified M. tuberculosis FBA, fluorescence read-out; inhibition, % at 1 µM; 360,000 tested, 2.3% active; AID 588726;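 also: 0% = vehicle and 100% = reference inhibitor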
Target sequence (P9WQA3 whole entry, looked up): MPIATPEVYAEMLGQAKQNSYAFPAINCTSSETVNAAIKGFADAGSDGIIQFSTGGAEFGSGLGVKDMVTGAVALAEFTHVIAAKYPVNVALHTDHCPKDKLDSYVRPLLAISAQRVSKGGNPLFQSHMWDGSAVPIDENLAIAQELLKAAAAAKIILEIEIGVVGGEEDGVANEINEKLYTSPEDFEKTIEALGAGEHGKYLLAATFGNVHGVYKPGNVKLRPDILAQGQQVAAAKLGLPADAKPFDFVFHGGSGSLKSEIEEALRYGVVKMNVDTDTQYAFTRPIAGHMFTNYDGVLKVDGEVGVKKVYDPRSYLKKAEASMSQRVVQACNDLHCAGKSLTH
MazEF act: MazEF (E. coli) toxin RNase activation; AID 504720; 350,000 tested, 0.32% active; activation, % at 20 µM; FAM/BHQ RNA-DNA oligo cleavage fluorescence, 5 h; in the data active = activation above about 50%
Target sequence (P0AE70 whole entry, looked up): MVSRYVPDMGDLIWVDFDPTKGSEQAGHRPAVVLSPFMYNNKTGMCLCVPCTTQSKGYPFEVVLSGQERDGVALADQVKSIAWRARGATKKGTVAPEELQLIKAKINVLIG
Mtb bLac sens: beta-lactam sensitization of Mtb H37Rv; inhibition, % at 25 µM; 330,000 tested, 0.27% active; M. tuberculosis H37Rv growth with meropenem, percent inhibition; call rule not given here;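 also: growth measured after seven days incubation then overnight dye step; 0% = bacteria only wells and 100% = bacteria with antibiotic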
GDH-TPI counter-1: GDH-TPI coupled enzyme inhibition counter-screen; inhibition, % at 4.8 µM; GDH-TPI coupled enzyme counterscreen, NADH absorbance; 360,000 tested, 1.2% active; in the data active = inhibition above about 30%;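 also: 0% = DMSO wells and 100% = wells lacking the enzyme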
Mtb FBA inh conf: confirmation of M. tuberculosis fructose-bisphosphate aldolase inhibitors. purified M. tuberculosis FBA, fluorescence read-out. 5,600 tested, 78% active. shares compounds with FBA Mtb inh. inhibition, % at 1 µM;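 also: 0% = vehicle wells and 100% = reference inhibitor wells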
GDH-TPI counter-2: counter-screen for M. tuberculosis FBA inhibitors: GDH-TPI coupled enzyme inhibition; GDH-TPI coupled enzyme counterscreen, fluorescence; shares compounds with FBA Mtb inh; AID 652141; inhibition, % at 1 µM; 5,600 tested, 81% active; in the data active = inhibition above about 10%
* marks the source's active call; other numbers are inactive results; ? = inconclusive; / = not tested or not shown; + = active, no number. In the library only some 4% were active in any assay of this set; here they are far more common. Rule as the data show it, unless noted: active = inhibition above about 27%; inactive = the rest.

SMILES | CCHFV vOTU inh | FBA Mtb inh | MazEF act | Mtb bLac sens | GDH-TPI counter-1 | Mtb FBA inh conf | GDH-TPI counter-2
C=CCn1c(C)cc(C(=O)Cn2c(C(C)O)nc3ccccc32)c1C (stereo not given) | -3 | 74* | 6 | -1 | 7 | 156* | 119*
COc1cc(C2Nc3ccccc3C(=O)N2c2ccccc2OC)ccc1O (stereo not given) | -13 | 13 | -2 | -8 | 1 | / | /
CC1(C)Nc2ccccc2C(=O)N1NS(=O)(=O)c1ccccc1 | -90 | 29* | 4 | -1 | 4 | -1 | -4
Cc1ccc(C(=O)N(C)[C@H]2C[C@H]3c4[nH]c5c(-c6cccc(C)c6)cccc5c4CCN3C[C@H]2[C@H](C)O)cc1 | -8 | / | / | / | / | / | /
COC(=O)[C@@]12CCCCC3=C1N(CCC3)C(=O)[C@H]2CC(=O)NCCC(C)C | -2 | / | / | / | / | / | /
Cc1cc(OCC(=O)Nc2ccc(CN3CCOCC3)cc2)c2c(C)cc(=O)oc2c1 | -20 | 77* | 6 | 8 | -2 | 52* | 33*
CC(C)(C)OC(=O)N(CCc1ccccc1)Cc1cccc(OCc2cccc(NC(=O)C3CCC3)c2)c1 | 13 | -3 | -2 | / | 6 | / | /
CCOC(=O)c1nc2sc3c(c2c(=O)[nH]1)CCC(C)C3 (stereo not given) | -51 | 101* | 4 | 98 | 12 | 74* | 57*
COc1ccc(NC(=O)/C=C/c2cc(OC)c(OC)c(OC)c2)cn1 | -11 | 4 | 7 | -7 | 4 | / | /
COC(=O)CSc1nc(-c2cccs2)ccc1C#N | -44 | 71* | 10 | 32 | -4 | + | +
CN1/C(=C\C=O)C(C)(C)c2ccccc21 | 15 | 1 | 18 | 0 | 29 | / | /
CN1Cc2nnn(CC3CCCCC3)c2-c2ccccc2S1(=O)=O | 3 | / | / | / | / | / | /
O=C(O)CC1OCC=C2CN3CCC45C6=CC(=O)C(=O)C([N+](=O)[O-])=C6NC4C1C2CC35 (stereo not given) | / | -1 | 10 | ? | -2 | / | /
COc1ccc2oc(-c3ccccc3)c(C(=O)N(C)C)c2c1 | -14 | 34* | -1 | 4 | 10 | 120* | 113*
O=C(CCNC(=O)C1CCN(S(=O)(=O)c2ccc(F)cc2)CC1)NCc1ccncc1 | 6 | 0 | 6 | 0 | -6 | / | /
Cc1cccn2c(=O)c3cc(C(=O)NC4CCS(=O)(=O)C4)n(Cc4ccccc4)c3nc12 (stereo not given) | -27 | 40* | 9 | 11 | 22 | 114* | 92*
CCc1cc2c(COC(=O)c3c(C)noc3C)cc(=O)oc2cc1O | -13 | 33* | 9 | 0 | 32* | 85* | 62*
Cc1cccn2c(=O)c(C=Nc3ccccc3)c(NCCO)nc12 | -25 | 39* | 4 | -8 | 22 | 7 | -2
O=C(Cc1ccccc1)Nc1cccc(C(=O)O)c1O | 0 | 76* | 2 | -5 | 5 | 82* | 49*
Cc1ccc2c(c1)-c1cc(C)ccc1C2=O | -21 | -4 | 3 | / | 4 | / | /
Cc1cc(=O)oc2cc(OCC(=O)N3CCN(C(=O)C4COc5ccccc5O4)CC3)ccc12 (stereo not given) | -5 | 35* | 11 | 1 | 16 | + | +
O=C(OCc1cn(Cc2ccc(F)cc2F)nn1)N1CCCC1 | 9 | / | / | / | / | / | /
CCC1(C)Cc2ccccc2-c2nc3n(c(=O)c21)CC(C(=O)O)S3 (stereo not given) | 3 | 39* | -1 | -18 | 2 | -2 | -1
CCN(CC)c1ccc(C(NC(C)=O)NC(C)=O)cc1 | 8 | -2 | 1 | 23 | 2 | / | /
Cc1c(SCCO)c(=O)[nH]c2cc3c(cc12)OCO3 | -39 | 35* | -2 | 8 | 17 | 127* | 120*
SMILES | CCHFV vOTU inh | FBA Mtb inh | MazEF act | Mtb bLac sens | GDH-TPI counter-1 | Mtb FBA inh conf | GDH-TPI counter-2
CCOC(=O)C1CCN(S(=O)(=O)c2ccc3c4c(cccc24)C(=O)N3)CC1 | / | 41* | 3 | -11 | 4 | + | +
CC[C@H](C)Cc1cn([C@@H](CCCCNC(=O)OC(C)(C)C)C(=O)NCCCCCCCCCCC(=O)N2CCN(C(=O)OC(C)(C)C)CC2)nn1 | 18 | 106* | 2 | -7 | 10 | 66* | 48*
COc1ccc(-c2oc3ncnc(NCCCN(C)C)c3c2-c2ccc(OC)cc2)cc1 | -39 | 46* | 15 | 63 | 16 | 69* | 72*
COC(=O)[C@H](CC(C)C)N1Cc2nnn(Cc3ccc(C)cc3)c2-c2cc(F)ccc2S1(=O)=O | 17 | / | / | / | / | / | /
CCCc1cc(=O)oc2cc(OCC(=O)NCc3ccccn3)ccc12 | 6 | 25 | 2 | -8 | 3 | / | /
COc1ccccc1NC(=O)CSc1nc2c(sc3ccccc32)c(=O)n1CCN(C)C | -27 | 51* | 17 | -7 | 22 | 76* | 60*
O=[N+]([O-])c1ccc(N2CCCC2)c([N+](=O)[O-])c1 | -4 | 29* | 1 | / | 7 | 182* | 123*
CC(C)N1CCCCC(NC(=O)c2cccc(F)c2)C1=O (stereo not given) | -7 | / | / | / | / | / | /
COc1ccc2c(COC(=O)c3n[nH]c4ccccc34)cc(=O)oc2c1 | 4 | 35* | -2 | -1 | 14 | 124* | 107*
Cc1c(Cc2ccccc2)c(=O)oc2c(C)c(OCC(=O)N[C@@H](Cc3ccccc3)C(=O)O)ccc12 | 3 | 53* | 6 | -1 | 12 | + | +
NC(=NCCc1ccccc1)NC(=O)c1cc(Cl)ccc1O | -37 | 46* | 6 | 37 | 5 | 90* | 77*
CC1=CC2=NC(=O)CC(C)(C(=O)N(CC(=O)NC(C)(C)C)C3CCCC3)N2C=C1 (stereo not given) | -4 | 9 | 0 | -5 | 2 | / | /
COC(=O)c1ccc(CC(=O)c2c(C)cc(O)cc2O)o1 | 0 | -5 | 6 | 5 | 21 | / | /
COc1ccc(OCc2cc(/C=N\NC(=O)c3ccccc3)ccc2OC)cc1 | -1 | 1 | -9 | -10 | 20 | / | /
CCOc1cc(C)c(Cl)cc1S(=O)(=O)NCc1ccco1 | 12 | 1 | 6 | 1 | 6 | / | /
CN(C)c1ccc(C=C2C(=O)NC(=S)NC2=O)cc1 | 14 | -7 | -25 | / | 27 | / | /
O=C(CS(=O)(=O)c1ccccc1)c1cc2cc(F)ccc2oc1=O | / | 62* | -3 | 2 | -6 | 6 | -5
CCn1c(COc2ccccc2)nnc1SCC(=O)Nc1ccc(Oc2ccccc2)cc1 | 8 | / | / | / | / | / | /
O=C(NC1CCCCN(Cc2cccc(Cl)c2)C1=O)c1ccccc1 (stereo not given) | -4 | / | / | / | / | / | /
CS(=O)(=O)N1CCCCC1c1cc(C(=O)Nc2ccccc2Cl)no1 (stereo not given) | 3 | 2 | / | / | 10 | / | /
